# Data from paper PMC7862700, “An all-to-all approach to the identification of sequence-specific readers for epigenetic DNA modifications on cytosine”.
# Assays:
# Assay in all cases: DAPPL (digital affinity profiling via proximity ligation, sequencing); 10 mM Tris-HCl pH 7.5, 50 mM NaCl, 1 mM DTT, 4% glycerol, room temperature, 30 min; GST-TFs on glutathione beads, 16-mer random dsDNA library, 0.1% formaldehyde crosslink after washing; high values mean tight binding
# FLI1 = target: T1, FLI1 (Homo sapiens, UniProt Q01543 1-452); conditions: protein: recombinant; tags: N-terminal GST; dsDNA, one strand shown
# T1 sequence: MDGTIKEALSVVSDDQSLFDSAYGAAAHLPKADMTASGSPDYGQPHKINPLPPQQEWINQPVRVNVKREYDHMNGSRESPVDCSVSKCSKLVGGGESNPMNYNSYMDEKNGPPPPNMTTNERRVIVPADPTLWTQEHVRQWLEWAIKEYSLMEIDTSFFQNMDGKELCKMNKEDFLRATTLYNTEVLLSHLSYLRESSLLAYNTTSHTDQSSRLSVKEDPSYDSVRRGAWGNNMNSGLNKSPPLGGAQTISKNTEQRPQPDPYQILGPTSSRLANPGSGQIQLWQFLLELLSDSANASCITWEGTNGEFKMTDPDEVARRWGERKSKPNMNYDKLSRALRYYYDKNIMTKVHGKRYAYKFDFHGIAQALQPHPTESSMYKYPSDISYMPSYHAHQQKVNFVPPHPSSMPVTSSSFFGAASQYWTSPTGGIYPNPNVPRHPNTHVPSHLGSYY
# How it was run: (§1)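 The binding signal reported is, for every hexamer, its read frequency for a factor over its read frequency for the tag-only sample. Reads came from pools of yeast-expressed, GST-fused human transcription factors on glutathione beads, barcoded with DNA and mixed with that sample, which were incubated with 200 nmole of a random double-stranded 16-mer DNA library in Tris/NaCl/DTT/glycerol buffer at room temperature for 30 min. After washing, the pools were crosslinked with 0.1% formaldehyde, proximity-ligated with BsaI/T4 ligase for 1 h at 37 °C, PCR-amplified and sequenced on an Illumina NextSeq500.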
# ELK1 = target: T2, ELK1 (Homo sapiens, UniProt P19419 1-428); conditions: protein: recombinant; tags: N-terminal GST; dsDNA, one strand shown
# T2 sequence: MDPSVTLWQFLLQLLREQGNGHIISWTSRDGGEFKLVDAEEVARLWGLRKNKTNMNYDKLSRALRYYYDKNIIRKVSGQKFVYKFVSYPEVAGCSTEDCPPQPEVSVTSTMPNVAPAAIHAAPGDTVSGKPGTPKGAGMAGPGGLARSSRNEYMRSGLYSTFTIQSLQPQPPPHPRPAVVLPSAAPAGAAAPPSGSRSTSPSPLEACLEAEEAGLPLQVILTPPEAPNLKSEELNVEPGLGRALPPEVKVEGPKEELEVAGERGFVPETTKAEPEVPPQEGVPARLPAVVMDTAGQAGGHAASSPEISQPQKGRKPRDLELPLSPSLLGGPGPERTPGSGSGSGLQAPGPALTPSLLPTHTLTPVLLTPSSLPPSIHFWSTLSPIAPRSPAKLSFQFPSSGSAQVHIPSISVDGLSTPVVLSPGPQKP
# How it was run: as §1
# GABPA = target: T3, GABPA (Homo sapiens, UniProt Q06546 1-454); conditions: protein: recombinant; tags: N-terminal GST; dsDNA, one strand shown
# T3 sequence: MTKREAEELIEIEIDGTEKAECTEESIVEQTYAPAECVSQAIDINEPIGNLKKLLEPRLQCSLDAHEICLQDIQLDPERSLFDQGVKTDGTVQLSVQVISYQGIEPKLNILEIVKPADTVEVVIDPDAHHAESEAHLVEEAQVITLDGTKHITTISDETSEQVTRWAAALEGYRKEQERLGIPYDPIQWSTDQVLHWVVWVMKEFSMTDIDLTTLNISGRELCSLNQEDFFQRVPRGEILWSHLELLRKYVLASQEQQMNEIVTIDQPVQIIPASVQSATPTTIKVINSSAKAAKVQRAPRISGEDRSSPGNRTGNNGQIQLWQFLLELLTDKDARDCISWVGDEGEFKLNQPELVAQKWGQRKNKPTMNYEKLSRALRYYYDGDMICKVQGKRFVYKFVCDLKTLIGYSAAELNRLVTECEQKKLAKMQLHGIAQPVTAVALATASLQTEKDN
# How it was run: as §1
# ERG = target: T4, ERG (Homo sapiens, UniProt P11308 1-479); conditions: protein: recombinant; tags: N-terminal GST; dsDNA, one strand shown
# T4 sequence: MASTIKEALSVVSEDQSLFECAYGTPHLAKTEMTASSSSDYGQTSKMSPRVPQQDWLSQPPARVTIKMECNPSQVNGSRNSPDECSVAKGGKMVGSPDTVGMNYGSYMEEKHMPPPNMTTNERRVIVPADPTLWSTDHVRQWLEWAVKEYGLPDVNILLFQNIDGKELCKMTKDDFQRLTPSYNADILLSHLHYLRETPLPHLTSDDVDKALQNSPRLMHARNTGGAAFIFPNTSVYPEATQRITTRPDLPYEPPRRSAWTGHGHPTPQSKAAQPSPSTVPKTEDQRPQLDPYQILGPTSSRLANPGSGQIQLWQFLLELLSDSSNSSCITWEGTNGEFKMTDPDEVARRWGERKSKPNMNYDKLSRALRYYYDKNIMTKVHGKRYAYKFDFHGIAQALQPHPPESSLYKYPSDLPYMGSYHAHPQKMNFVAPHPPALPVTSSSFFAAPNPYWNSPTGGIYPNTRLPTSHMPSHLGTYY
# How it was run: as §1
# ELF1 = ELF1 (Homo sapiens, UniProt P32519 1-619); conditions: protein: recombinant; tags: N-terminal GST; dsDNA, one strand shown
# How it was run: as §1
# SPI1 = SPI1 (Homo sapiens, UniProt P17947 1-270); conditions: protein: recombinant; tags: N-terminal GST; dsDNA, one strand shown
# How it was run: as §1
# SPIB = SPIB (Homo sapiens, UniProt Q01892 1-262); conditions: protein: recombinant; tags: N-terminal GST; dsDNA, one strand shown
# How it was run: as §1
# FEV = target: T5, FEV (Homo sapiens, UniProt Q99581 1-238); conditions: protein: recombinant; tags: N-terminal GST; dsDNA, one strand shown
# T5 sequence: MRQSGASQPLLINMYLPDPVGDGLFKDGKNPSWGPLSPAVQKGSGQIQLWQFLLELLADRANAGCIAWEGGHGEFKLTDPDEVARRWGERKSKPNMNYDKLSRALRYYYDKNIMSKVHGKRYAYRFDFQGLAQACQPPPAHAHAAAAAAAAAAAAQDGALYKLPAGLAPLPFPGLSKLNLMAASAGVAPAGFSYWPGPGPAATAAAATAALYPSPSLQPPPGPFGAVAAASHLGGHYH
# How it was run: as §1
# ETV5 = ETV5 (Homo sapiens, UniProt P41161 1-510); conditions: protein: recombinant; tags: N-terminal GST; dsDNA, one strand shown
# How it was run: as §1
# HSF1 = HSF1 (Homo sapiens, UniProt Q00613 1-529); conditions: protein: recombinant; tags: N-terminal GST; chain copies: 3; dsDNA, one strand shown
# How it was run: as §1
# SPIC = target: T6, SPIC (Homo sapiens, UniProt Q8N5J4 1-248); conditions: protein: recombinant; tags: N-terminal GST; dsDNA, one strand shown
# T6 sequence: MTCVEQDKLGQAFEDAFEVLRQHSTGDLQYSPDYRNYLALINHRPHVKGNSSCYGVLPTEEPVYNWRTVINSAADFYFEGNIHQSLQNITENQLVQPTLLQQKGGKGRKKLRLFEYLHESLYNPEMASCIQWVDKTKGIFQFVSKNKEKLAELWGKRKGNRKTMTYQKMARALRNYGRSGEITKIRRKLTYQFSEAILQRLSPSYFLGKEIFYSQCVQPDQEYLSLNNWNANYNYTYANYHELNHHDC
# How it was run: as §1
# ELF4 = ELF4 (Homo sapiens, UniProt Q99607 1-663); conditions: protein: recombinant; tags: N-terminal GST; dsDNA, one strand shown
# How it was run: as §1
# ELK4 = target: T7, ELK4 (Homo sapiens, UniProt P28324-2 1-405); conditions: protein: recombinant; tags: N-terminal GST; dsDNA, one strand shown
# T7 sequence: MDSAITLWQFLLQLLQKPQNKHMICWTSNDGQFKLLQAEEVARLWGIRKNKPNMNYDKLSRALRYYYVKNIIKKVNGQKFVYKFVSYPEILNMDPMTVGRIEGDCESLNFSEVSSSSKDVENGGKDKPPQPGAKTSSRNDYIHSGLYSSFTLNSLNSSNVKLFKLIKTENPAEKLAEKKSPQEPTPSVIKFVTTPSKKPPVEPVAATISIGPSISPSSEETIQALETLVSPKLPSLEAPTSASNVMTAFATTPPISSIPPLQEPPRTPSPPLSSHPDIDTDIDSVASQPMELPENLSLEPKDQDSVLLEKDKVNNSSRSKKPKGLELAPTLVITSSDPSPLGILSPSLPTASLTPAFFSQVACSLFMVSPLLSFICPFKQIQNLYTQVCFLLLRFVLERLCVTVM
# How it was run: as §1
# ETV2 = target: T8, ETV2 (Homo sapiens, UniProt O00321 1-342); conditions: protein: recombinant; tags: N-terminal GST; dsDNA, one strand shown
# T8 sequence: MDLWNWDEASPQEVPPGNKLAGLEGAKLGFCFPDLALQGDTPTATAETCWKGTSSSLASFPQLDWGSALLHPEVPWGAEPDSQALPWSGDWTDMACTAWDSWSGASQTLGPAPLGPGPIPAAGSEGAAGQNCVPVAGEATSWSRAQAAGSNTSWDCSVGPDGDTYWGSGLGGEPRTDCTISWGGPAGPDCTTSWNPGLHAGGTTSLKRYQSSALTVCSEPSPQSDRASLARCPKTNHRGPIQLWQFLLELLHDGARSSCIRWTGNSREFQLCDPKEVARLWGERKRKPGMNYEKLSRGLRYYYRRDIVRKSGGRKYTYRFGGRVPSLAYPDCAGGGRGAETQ
# How it was run: as §1
# ELF3 = target: T9, ELF3 (Homo sapiens, UniProt P78545 1-371); conditions: protein: recombinant; tags: N-terminal GST; dsDNA, one strand shown
# T9 sequence: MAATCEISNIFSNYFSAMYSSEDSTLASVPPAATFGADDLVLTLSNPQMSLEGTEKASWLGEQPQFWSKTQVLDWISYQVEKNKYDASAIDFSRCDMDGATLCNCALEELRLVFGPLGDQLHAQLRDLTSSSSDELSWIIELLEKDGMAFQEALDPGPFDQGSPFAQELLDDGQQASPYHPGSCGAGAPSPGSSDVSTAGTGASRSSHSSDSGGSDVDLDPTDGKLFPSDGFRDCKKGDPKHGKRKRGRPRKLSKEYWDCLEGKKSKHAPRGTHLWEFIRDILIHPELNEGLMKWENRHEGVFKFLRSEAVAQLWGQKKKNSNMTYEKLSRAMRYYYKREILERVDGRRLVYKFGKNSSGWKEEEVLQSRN
# How it was run: as §1
# ETV1 = ETV1 (Homo sapiens, UniProt P50549 1-477); conditions: protein: recombinant; tags: N-terminal GST; dsDNA, one strand shown
# How it was run: as §1
# Sequence of ETV1 (P50549 whole entry): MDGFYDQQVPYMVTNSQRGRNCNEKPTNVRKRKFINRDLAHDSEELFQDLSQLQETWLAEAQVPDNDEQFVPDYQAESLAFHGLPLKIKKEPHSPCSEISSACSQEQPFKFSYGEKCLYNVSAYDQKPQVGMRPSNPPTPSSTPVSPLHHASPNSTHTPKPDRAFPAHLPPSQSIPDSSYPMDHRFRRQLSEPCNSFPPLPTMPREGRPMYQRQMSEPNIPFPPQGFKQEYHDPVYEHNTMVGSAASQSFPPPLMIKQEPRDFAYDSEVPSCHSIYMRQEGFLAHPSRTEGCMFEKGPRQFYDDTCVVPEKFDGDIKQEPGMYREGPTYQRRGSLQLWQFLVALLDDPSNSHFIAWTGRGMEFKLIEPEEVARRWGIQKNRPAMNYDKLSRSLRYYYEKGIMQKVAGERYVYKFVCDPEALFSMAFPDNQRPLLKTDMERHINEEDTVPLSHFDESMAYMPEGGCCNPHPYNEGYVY
# Sequence of ELF1 (P32519 whole entry): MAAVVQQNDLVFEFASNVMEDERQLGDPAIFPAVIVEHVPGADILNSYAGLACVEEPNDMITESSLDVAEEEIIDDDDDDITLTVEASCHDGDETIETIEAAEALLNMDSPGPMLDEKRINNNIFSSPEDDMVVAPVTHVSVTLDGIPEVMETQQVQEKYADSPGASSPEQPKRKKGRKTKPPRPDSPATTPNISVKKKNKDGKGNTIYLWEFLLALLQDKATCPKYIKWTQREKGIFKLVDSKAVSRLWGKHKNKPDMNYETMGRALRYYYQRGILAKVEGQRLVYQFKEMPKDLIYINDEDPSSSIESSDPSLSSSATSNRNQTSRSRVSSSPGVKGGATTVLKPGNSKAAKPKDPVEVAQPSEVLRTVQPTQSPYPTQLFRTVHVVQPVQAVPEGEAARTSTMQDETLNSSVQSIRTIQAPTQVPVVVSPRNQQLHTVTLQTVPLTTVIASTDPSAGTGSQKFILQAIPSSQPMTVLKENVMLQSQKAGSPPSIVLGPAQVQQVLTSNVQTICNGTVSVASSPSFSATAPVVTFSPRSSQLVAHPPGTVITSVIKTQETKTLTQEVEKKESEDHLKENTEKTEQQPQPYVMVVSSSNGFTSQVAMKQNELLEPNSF
# Sequence of HSF1 (Q00613 whole entry): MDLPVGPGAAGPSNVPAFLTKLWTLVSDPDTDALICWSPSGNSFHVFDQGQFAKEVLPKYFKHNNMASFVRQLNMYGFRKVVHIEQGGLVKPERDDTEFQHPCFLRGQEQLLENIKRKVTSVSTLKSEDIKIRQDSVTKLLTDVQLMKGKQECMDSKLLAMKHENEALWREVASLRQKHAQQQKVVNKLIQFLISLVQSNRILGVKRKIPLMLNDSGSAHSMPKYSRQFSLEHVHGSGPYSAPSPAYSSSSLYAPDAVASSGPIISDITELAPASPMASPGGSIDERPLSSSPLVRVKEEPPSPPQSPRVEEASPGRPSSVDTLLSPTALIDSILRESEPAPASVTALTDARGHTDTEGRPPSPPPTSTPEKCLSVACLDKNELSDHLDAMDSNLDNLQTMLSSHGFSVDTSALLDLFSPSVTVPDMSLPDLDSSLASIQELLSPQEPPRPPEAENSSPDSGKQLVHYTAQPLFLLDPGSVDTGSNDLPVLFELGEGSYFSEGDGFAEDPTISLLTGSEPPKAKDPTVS
# Sequence of SPIB (Q01892 whole entry): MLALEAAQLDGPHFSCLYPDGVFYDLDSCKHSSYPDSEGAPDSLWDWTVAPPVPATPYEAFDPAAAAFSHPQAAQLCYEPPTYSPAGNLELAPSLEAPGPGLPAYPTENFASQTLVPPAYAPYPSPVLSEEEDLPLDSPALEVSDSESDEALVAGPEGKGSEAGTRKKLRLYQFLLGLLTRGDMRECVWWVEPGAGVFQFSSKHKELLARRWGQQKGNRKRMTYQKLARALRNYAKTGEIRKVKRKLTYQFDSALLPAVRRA
# Sequence of ETV5 (P41161 whole entry): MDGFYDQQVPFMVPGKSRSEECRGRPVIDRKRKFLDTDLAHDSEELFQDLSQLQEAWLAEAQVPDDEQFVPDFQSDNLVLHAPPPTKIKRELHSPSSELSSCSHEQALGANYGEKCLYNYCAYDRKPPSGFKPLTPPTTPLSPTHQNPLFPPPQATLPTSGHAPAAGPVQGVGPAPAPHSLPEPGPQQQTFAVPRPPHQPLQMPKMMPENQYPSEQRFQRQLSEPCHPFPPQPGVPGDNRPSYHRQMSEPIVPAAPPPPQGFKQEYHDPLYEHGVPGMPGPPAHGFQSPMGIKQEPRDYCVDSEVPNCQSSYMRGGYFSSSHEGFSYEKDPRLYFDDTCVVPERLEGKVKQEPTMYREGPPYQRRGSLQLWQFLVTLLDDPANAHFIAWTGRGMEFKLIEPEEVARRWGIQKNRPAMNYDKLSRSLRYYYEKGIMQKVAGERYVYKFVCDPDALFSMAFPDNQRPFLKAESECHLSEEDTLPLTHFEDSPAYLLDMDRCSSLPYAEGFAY
# Sequence of ELF4 (Q99607 whole entry): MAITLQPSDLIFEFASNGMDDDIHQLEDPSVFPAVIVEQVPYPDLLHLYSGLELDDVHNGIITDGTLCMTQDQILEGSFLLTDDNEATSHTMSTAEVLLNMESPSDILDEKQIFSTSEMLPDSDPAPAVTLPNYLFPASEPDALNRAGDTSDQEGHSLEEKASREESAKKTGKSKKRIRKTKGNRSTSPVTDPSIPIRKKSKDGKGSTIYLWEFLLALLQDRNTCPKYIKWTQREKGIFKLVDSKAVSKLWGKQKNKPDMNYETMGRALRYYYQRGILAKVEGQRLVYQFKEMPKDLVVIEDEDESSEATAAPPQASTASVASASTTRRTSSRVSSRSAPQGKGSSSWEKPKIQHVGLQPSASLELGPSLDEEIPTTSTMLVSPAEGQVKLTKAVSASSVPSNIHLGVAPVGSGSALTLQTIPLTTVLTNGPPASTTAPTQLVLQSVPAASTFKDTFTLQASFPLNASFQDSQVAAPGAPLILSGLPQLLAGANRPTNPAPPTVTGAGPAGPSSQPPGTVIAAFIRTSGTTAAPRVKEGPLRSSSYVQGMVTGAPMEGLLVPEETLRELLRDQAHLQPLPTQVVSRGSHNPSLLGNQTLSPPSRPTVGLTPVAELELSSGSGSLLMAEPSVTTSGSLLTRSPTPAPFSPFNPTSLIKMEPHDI
sequence,measurement,setting,value
CCTGGG,binding signal,FLI1,"1.16 fold enrichment (6-mer frequency, TF over GST control)"
same,binding signal,ELK1,"1.18 fold enrichment (6-mer frequency, TF over GST control)"
same,binding signal,GABPA,"1.15 fold enrichment (6-mer frequency, TF over GST control)"
same,binding signal,ERG,"1.16 fold enrichment (6-mer frequency, TF over GST control)"
same,binding signal,ELF1,"1.18 fold enrichment (6-mer frequency, TF over GST control)"
same,binding signal,SPI1,"1.11 fold enrichment (6-mer frequency, TF over GST control)"
same,binding signal,SPIB,"1.08 fold enrichment (6-mer frequency, TF over GST control)"
same,binding signal,FEV,"1.05 fold enrichment (6-mer frequency, TF over GST control)"
same,binding signal,ETV5,"1.05 fold enrichment (6-mer frequency, TF over GST control)"
same,binding signal,HSF1,"1.01 fold enrichment (6-mer frequency, TF over GST control)"
same,binding signal,SPIC,"1.05 fold enrichment (6-mer frequency, TF over GST control)"
same,binding signal,ELF4,"1.09 fold enrichment (6-mer frequency, TF over GST control)"
same,binding signal,ELK4,"1.08 fold enrichment (6-mer frequency, TF over GST control)"
same,binding signal,ETV2,"1.29 fold enrichment (6-mer frequency, TF over GST control)"
same,binding signal,ELF3,"1.06 fold enrichment (6-mer frequency, TF over GST control)"
same,binding signal,ETV1,"1.16 fold enrichment (6-mer frequency, TF over GST control)"
